Each structure is given as a SMILES string. Records with an inconclusive call do not appear. Where a call stands in place of a potency, no number is given. The source made the active and inactive calls. Calls follow the shape of the dose curve; as a rule, active = well fitted inhibition curve with a large enough effect; inconclusive = small, poorly fitted or top-dose-only effect, or effect the other way; inactive = flat fitted curve, though single readings scatter.

The nature of this experiment: qHTS for Inhibitors of Plasmodium falciparum (CP250) proliferation (AID 504320). The note with it: P. falciparum CP250 in erythrocytes, SYBR Green DNA, 72 h; series mostly up to 6.7 µM. From the text: Plasmodium falciparum is a virulent malarial parasite that kills 1-2 million people worldwide each year. Malaria not only inflicts tremendous suffering and morbidity on the human population, but has dramatically influenced the course of civilization with profound sociological and economic implications (Shah, S. 2010). Transmitted by mosquitoes, the sporozoite form of the parasite enters the blood stream to infect hepatocytes, where they become merozoites that infect red blood cells (erythrocytes). Within erythrocytes, merozoites begin a […] cycle of growth and division, after which the parasite is released to infect new red blood cells. Gametocytes, which form within erythrocytes as well, circulate in the bloodstream and are ingested by the mosquito, thereby completing the life cycle (see CDC website). To profile malarial lines for differential chemical responses and to identify inhibitors of malarial growth, an assay that measures P. falciparum growth and replication within erythrocytes was employed. This assay uses a DNA binding fluorescent dye (SYBR Green) to detect parasite DNA following cell lysis. Because mature erythrocytes lack DNA, only Plasmodium-derived DNA is detected. The P. falciparum line cp250, derived from a malarial isolate from Cambodia, (Mu, J., et al. 2010) was added to the panel of lines, Dd2, HB3, 7G8 and GB4 in this study. Laboratory of Assay Development and Screening Technology [ADST] and NIH Chemical Genomics Center [NCGC] Boston University, Chemistry Department, Center for Chemical Methodology and Library Development [CMLD-BU] NIH National Institute of Allergy and Infectious Diseases [NIAID]
ADST Assay Protocol Summary: The 1536-well SYBR Green viability assay was based on the method of Bennett et al (2004) and described previously in 1536-well format (Yuan J., et al. 2009). For screening 3 ul culture medium was dispensed into 1536 well black clear bottom plates (Aurora Biotechnologies) using a Multidrop Combi (Thermo Fisher Scientific Inc.), 23 nL compounds in DMSO were added by a pin transfer (Cleveland, P.H. and Koutz, P.J, 2005) using a pin tool-based delivery system (Kalypsys), and 5 ul of erythrocytes infected with P. falciparum one of five lines (cp250, Dd2, HB3, 7G8 or GB4, 0.3% parasitemia, 2.5% hematocrit final concentration) were added. The plates were incubated at 37C in a humidified incubator in 5% CO2 for 72 h, and 2 ul lysis buffer (20 mM Tris HCl, 10 mM EDTA, 0.16% saponin, 1.6% triton X, 10X SYBR Green I (supplied as 10,000X final concentration by Invitrogen) was added to each well. The plates were mixed for 25 sec with gentle shaking and incubated overnight at room temperature in the dark. The following morning, fluorescence intensity at 485(14) nm excitation and 535(25) nm emission wavelengths was measured on an EnVision (Perkin Elmer) plate reader. Plate reads were normalized relative to the control inhibitor (0.29 uM artemisinin) and vehicle (DMSO) wells present on each plate and then corrected by an algorithm using vehicle-only control plates at the beginning and end of the compound plate stack. References Shah, S. (2010). The Fever: how malaria has ruled humankind for 500,000 years. New York, Sarah Crichton Books. CDC web site, http://www.cdc.gov/malaria/about/biology/index.html Mu, J., Myers, R.A., Jiang, H., Liu, S., Ricklefs, S., Waisberg, M., Chotivanich, K., Wilairatana, P., Krudsood, S., White, N.J., et Plasmodium falciparum genome-wide scans for positive selection, recombination hot spots and resistance to antimalarial drugs Nature Genetics 2010, 42, pp 268-271 Bennett TN, Paguio, M., Gligorijevic, B., Seudieu, C., Kosar, A. D., Davidson, E., and Roepe, P. D. Novel, rapid, and inexpensive cell-based quantification of antimalarial drug efficacy Antimicrobial Agents Chemother. 2004, 48(5): pp 1807-10 Yuan J, Johnson RL, Huang RL, Wichterman J, Jiang HY, Hayton K, Fidock DA, Wellems TE, Inglese J, Austin CP, Su XZ. […]
For orientation: In qHTS, concentration-response curves come from the screen itself.
Take `COC(=O)N[C@H](CC(C)=O)c1cccs1`: the Potency entry is “inactive”.
To `C[C@H]1Cc2c(-c3ccccc3)nc3c(c2CO1)CN(S(=O)(=O)c1ccc(Cl)c2nonc12)CC3` belongs “inactive”; to `C[C@@H]1C=CCC(=O)N[C@@H](c2ccc3ccccc3c2)[C@H](C)C=CCC(=O)N[C@@H]1c1ccc2ccccc2c1`, “inactive”.
To `COCCN1C(=NCC(C)C)NC(c2ccccc2)C(C(=O)OC)=C1C` (stereo not given) belongs “inactive”; to `COCC=CC1=CC2=CC(=O)C(C)(OC(=O)c3cnc4ccccc4n3)C(=O)C2=CN1CC1CC1` (stereo not given), “inactive”.
As for `CCN1C(=NCC(C)C)N[C@@H](CCc2ccccc2)[C@H](C(=O)OC)[C@H]1C`, the entry is “inactive”; as for `COC(=O)NC(C=Cc1ccccc1)C(C(C)=O)C(=O)OC` (stereo not given), “inactive”.
For `C#CCCCON=C1C[C@@H](O)[C@H](O)[C@H]2[C@@H]3C(=O)N(C4CCCCC4)C(=O)[C@@H]3CC[C@@H]12`, the Potency entry was “inactive”.
On to `C[C@@H](ON=C1[C@H]2CCn3c(=O)n(-c4ccccc4)c(=O)n3[C@@H]2[C@H](O)[C@@H]2O[C@H]12)c1cn([C@H](CO)Cc2ccccc2)nn1`, for which the Potency entry is “inactive”.
As for `COC(=O)C1=C(C(=O)OC)[C@@H]2N(Cc3ccccc3)c3ccccc3[C@@]23C[C@@H](C(=O)OC)N(C(=O)Nc2ccccc2F)C3=N1`, the Potency result was “inactive”.
As for `C=CC1=C2C=C(C3CC3)N(CCOC)C=C2C(=O)C(C)(OC(=O)c2ccco2)C1=O` (stereo not given), the entry is “inactive”; as for `C[C@@H]1C=CCCO[C@]12C(=O)N(CC1CC1)c1ccccc12`, “inactive”.
As for `COc1ccc(-c2nc(-c3ccccc3)oc2Nc2c(C)cccc2C)cc1`, the entry is “inactive”; as for `O=C1[C@H]2[C@@H]3[C@@H](O)[C@H](O)CC(=NOCc4ccccc4)[C@@H]3CC[C@H]2C(=O)N1Cc1ccc2c(c1)OCO2`, “inactive”; as for `COC(=O)c1ccc(CN2C(=O)[C@]3(OCCC=C[C@@H]3C)c3ccccc32)cc1`, “inactive”.
As to `COc1ccc2c(c1)O[C@H](c1ccc3c(c1)OCO3)[C@@H](OC(=O)NCc1ccc3c(c1)OCO3)C2=O`, the Potency result is “inactive”.
To `COC(=O)CC1OC1[C@H](C)[C@@H](OC)C(C)C` (stereo not given in full) belongs “inactive”; to `COC1=C[C@H](C(=O)NCc2ccccc2)[C@@]2(C)Cc3ccccc3[C@@H]2CC1=O`, “inactive”.
As to `C=CCOC(=O)N[C@H](C[N+](=O)[O-])c1ccccc1`, the Potency result is “inactive”.
With `CCOC(=O)[C@@]1([C@@H](NC(=O)OC)c2cccc(C)c2)CCCC1=O`, the Potency result was “inactive”.
As for `COc1ccc(COC(=O)NN=C2C[C@@H](O)[C@@H](O)[C@@H]3[C@H]4C(=O)N(Cc5ccccc5)C(=O)[C@@H]4CC[C@@H]23)cc1`, the entry is “inactive”; as for `C#CCN1C(=O)[C@]2(O[C@H](COc3ccccc3)CC3=C2CCC3)c2ccccc21`, “inactive”.
With `CCCCC#C[C@@H]1C=C[C@H](Oc2ccc(C(=O)OC)cc2)[C@@H](COC(=O)OCC)O1`, the Potency entry is “inactive”.
As for `COC(=O)C1=C[C@@H]([C@@H](C)[C@H](OC)c2ccccc2Br)[C@@H]2OCCC[C@H]12`, the entry is “inactive”.
To `COc1cc2c(cc1OC)C1OC(c3ccsc3)(C2)Oc2cc(C)oc(=O)c21` (stereo not given) belongs “inactive”; to `C=CCOC(=O)N[C@@H](c1cccs1)C(C(C)=O)C(C)=O`, “inactive”; to `CC(=O)OC[C@H]1O[C@H](CC=NO[C@@H](C)CN2CCCc3nc(C)c(C)cc32)C=C[C@@H]1OC(C)=O`, “inactive”.
For the compound `C[C@H]1Cc2c(COc3ccccc3)nc3c(c2CO1)CN(C(=O)c1cccnc1)CC3`, the Potency result is “inactive”.
To `O=C1OCCC=C1C(O)CCc1ccccc1` (stereo not given) belongs “inactive”; to `COc1ccc([C@]23Cc4cc(OC)c(OC)cc4[C@H](O2)C2=C(CCCC2=O)O3)cc1`, “inactive”; to `CC(C)CON=C1C[C@@H](O)[C@@H](O)[C@@H]2[C@H]3C(=O)N(C[C@@H]4CCCO4)C(=O)[C@@H]3CC[C@@H]12`, “inactive”.
To `COCCN1C(=O)C2=C(C1=O)C1N(C)c3ccccc3[C@@]13C[C@@H](CO)N(C(=O)CCC(=O)OC)C3=N2` (stereo not given in full) belongs “inactive”; to `CC(CCC(=O)OC[C@H]1O[C@H](C#Cc2ccccc2)C=C[C@H]1Oc1ccc(C)cc1)=NOC[C@@H](O)[C@H]1O[C@@H]2OC(C)(C)O[C@H]2[C@@H]1O`, “inactive”; to `CC(CCC(=O)OC[C@H]1O[C@H](C#Cc2ccccc2)C=C[C@H]1Oc1ccc(C)cc1)=NO[C@H](C)c1cn([C@@H]2COC[C@@H]2O)nn1`, “inactive”.
Regarding `CC12C=C(C=CCCc3ccco3)C(C)(C1)C(CCc1ccco1)CC2=O` (stereo not given), the Potency result is “inactive”.
With `CCN1C(=O)N[C@@H](c2cccc(C(F)(F)F)c2)[C@H](C(C)=O)[C@H]1C`, the Potency result was “inactive”.
To `C=CCN1C(=O)[C@@]2(CC(C)=C[C@@H](COc3ccccc3)O2)c2ccccc21` belongs “inactive”.
As to `CCOC(=O)CN1C(=O)NC(CCc2ccccc2)C(C(=O)OC)=C1C` (stereo not given), the Potency entry was “inactive”.
As for `CC(C)(C)c1ccc(O[C@@H]2[C@H](O)CO[C@@H]2C=CC#Cc2ccccc2)cc1`, the entry is “inactive”; as for `COC(=O)[C@@H]1CC[C@H](C)[C@@H](c2ccc(C)cc2)N1C(=O)c1ccc(C=NOC[C@@H](O)[C@H]2O[C@@H]3OC(C)(C)O[C@H]3[C@@H]2O)cc1`, “inactive”.

These data come from PubChem BioAssay (NCATS).
